Reference: ChEMBL document CHEMBL3988442, “University of Dundee, Small-Polar-MMV Screening Library” (2021)
The campaign covered roughly 48,000 compounds. About 13,000 (27%) showed an effect of 50% or more. The list shows a part of the results.

tested on: Wolbachia pipientis; experiment: Anti-Wolbachia Cell-Based Screen; assay type: functional; design: scale not given: in the data most compounds retested in dose-response had high values; settings: 5 µM

Row | SMILES | Percent Effect
1 | CN(C)S(=O)(=O)NCc1nc(-c2cccc(F)c2)c(-c2ccccn2)[nH]1 | -1.399%
2 | CCOc1nnc(CNC2CCCN(c3ccc(C)nn3)C2)s1 (stereo not given) | 6.809%
3 | O=C(Nc1ccccc1Oc1cccc(F)c1)C1CCS(=O)(=O)C1 (stereo not given) | 17.61%
4 | Cl.OC[C@H]1CC[C@]2(CC1)CN(Cc1ccsc1)Cc1ccccc1O2 | 114.5%
5 | CC1CCN(c2cc(-n3cnc(C(=O)N4CCSCC4)c3)ncn2)CC1 | 13.65%
6 | Cc1cc(NCCc2nnc(N)s2)nc(-c2ccccc2)n1 | 97.75%
7 | COc1ccccc1CN(Cc1cccc(C)c1)C(=O)[C@@H](N)CC(=O)O | 3.134%
8 | NC(=O)c1ccc(=O)n(Cc2cc(Br)ccc2Cl)n1 | 5.907%
9 | Cc1ccnc(NC(=O)c2ccc(Br)o2)c1 | -3.231%
10 | N#CCc1ccc(OCC(=O)NS(=O)(=O)c2cccs2)cc1 | 5.016%
11 | CN(C)CCn1cc(NC(=O)NC(C)(C)c2nccs2)cn1 | -14.78%
12 | Cn1cc(C(=O)N2CCCCC2CCc2ccccc2)cn1 (stereo not given) | -0.576%
13 | CCS(=O)(=O)c1ncc(CN(C)CCc2ccccn2)n1CCOC | -7.108%
14 | COc1cc(N2CCc3ncnc(-c4cnn(C)c4)c3CC2)ncn1 | -4.032%
15 | CSc1ccsc1C(=O)NS(=O)(=O)c1ccc(F)cc1 | -34.42%
16 | COCCC(=O)N1CCC2(CCN(Cc3cccc(F)c3)CC2)CC1.O=C(O)C(F)(F)F | -14.44%
17 | COc1cccc(C(C(=O)O)N2CCCN(C3CCCC3)CC2)c1OC (stereo not given) | 17.91%
18 | CC(=O)N1CCCN(Cc2ccon2)c2ccccc21 | 1.908%
19 | COC1CCN(CCNC(=O)C2CCCCC2)CC1 | -3.467%
20 | CCC[C@H]1CN(C2CCOCC2)C[C@@H]1NC(=O)CCCn1ccnc1 | -3.438%
21 | CC1=N[C@@]2(CC[C@@H]3CN(CC(C)C)C[C@@H]32)C(=O)N1C.O=C(O)C(F)(F)F | 8.258%
22 | Cc1nn(C)c(Oc2ccccc2)c1CNC1CCOc2ccccc21 (stereo not given) | 17.34%
23 | CSc1ccc(OCCN2CCC(n3cncn3)CC2)cc1 | 98.24%
24 | Cc1cc2cccc(C(=O)N3CC[C@@H](N)[C@H](O)C3)c2o1 | -9.123%
25 | CCn1nc(C)c2ccn(CC(=O)NCC3CCCO3)c(=O)c21 (stereo not given) | 132.9%
26 | CN(C)C(=O)N1CCn2nc(CNC(=O)CCC(F)(F)F)cc2C1 | -4.672%
27 | Cc1ccc(CN(Cc2ncc[nH]2)C2CC(C)(C)NC(C)(C)C2)o1.O=C(O)CC(O)(CC(=O)O)C(=O)O | 124%

Row | SMILES | Percent Effect
28 | CC(=O)N1CCC(C)(c2cc(C(=O)NCC3CC3)nc(C)n2)CC1 | 107.8%
29 | Cc1cc(NC(=O)NCC(C)N2CCOCC2)n(C)n1 (stereo not given) | 113%
30 | CC(C)NC(=O)N[C@H]1C[C@@H](Cc2cc(CN3CCOCC3)on2)C1(C)C | -0.1597%
31 | c1cnnc(N2CCCC2CNc2ncnc3ccccc23)c1 (stereo not given) | 0.08494%
32 | O=C(Cc1ccsc1)N1CCCC2(COCCN(CC3CC3)C2)C1.O=C(O)C(F)(F)F (stereo not given) | -6.273%
33 | Nc1nccc(C2CCN(CC3CC3)C2)n1 (stereo not given) | 123.6%
34 | COc1cccn(Cc2nnc(-c3cccnc3)o2)c1=O | -29.57%
35 | CC(Cc1ccco1)NC(=O)CCn1cccn1 (stereo not given) | -2.22%
36 | CS(=O)(=O)CCSc1cccc(C#N)c1 | -1.405%
37 | CCn1ncc(-c2cc(C(F)F)n3nc(CCC(=O)O)nc3n2)c1C | 94.49%
38 | CN1CCN(CC(=O)NCc2ccco2)Cc2ccccc21 | -30.17%
39 | CCCOCC(=O)N1CCCC(c2nnc(CN3CCCCC3)n2C)C1 (stereo not given) | -4.962%
40 | O[C@H]1[C@H](n2cc(CN3CCCC3)nn2)c2ccccc2C12CCNCC2 | -10.15%
41 | COc1ccnc(N(C)Cc2ccccc2O)n1 | -0.8473%
42 | CCN1CCN(C2CCN(Cc3nc(-c4ccoc4)no3)CC2)C1=O | -10.87%
43 | CCn1nccc1CNc1[nH]cnc2nncc1-2 | 87.91%
44 | Cc1cnc(CNS(=O)(=O)CCC2CCCO2)o1 (stereo not given) | -9.077%
45 | CC(C)n1[nH]c(=O)c2c1NC(=O)CC2c1ccc2ncccc2c1 (stereo not given) | 8.497%
46 | CN1CCCN(c2nccc(-c3c[nH]nc3-c3ccncc3)n2)CC1 | 94.49%
47 | CN1CC(c2ccccc2)C2(CCN(C(=O)c3ccc[nH]3)CC2)C1=O (stereo not given) | -2.349%
48 | COC(=O)c1ccoc1CN(C)Cc1ccccc1 | 118.1%
49 | Cc1cnccc1-c1cnn(CCNC(=O)c2ccncc2)c1C1CC1.Cl | 189.5%
50 | Cc1cc(Cc2cccc(C(F)(F)F)c2)cc(C2CCCNC2)n1 (stereo not given) | 97.1%
51 | COCC(=O)N1CCOCC2(CCN(Cc3cccs3)C2)C1.O=C(O)C(F)(F)F (stereo not given) | 92.34%
52 | NC(=O)CN1CCC(c2cc(C(F)(F)F)n3ccnc3n2)CC1 | 134.1%
53 | CCN(Cc1cccc(C(=O)Nc2cn(C)nn2)c1)[C@H]1COC[C@@H]1O | 20.02%
54 | CCCC(=O)NCc1cccc(C(=O)OC)c1 | -9.94%

Row | SMILES | Percent Effect
55 | CN(C)CCCN1CC2(CCN(C(=O)C3(C)CCCCO3)CC2)OC1=O (stereo not given) | 3.267%
56 | O=S1(=O)CCC(S(=O)(=O)c2cccc(S(=O)(=O)N3CCCC3)c2)C1 (stereo not given) | 102.5%
57 | CCN(CCCNC(=O)c1cc2cccc(F)c2o1)S(C)(=O)=O | 13.88%
58 | Cc1ccc(CN2Cc3ccccc3O[C@]3(CC[C@H](CO)CC3)C2)s1.Cl | 116.6%
59 | COCCCN1CCCC(c2nccn2CC2CCC2)C1 (stereo not given) | 85.63%
60 | Cc1nc(C)n(CC2CCCN2CC(=O)Nc2ccnn2C(C)C)n1 (stereo not given) | -5.093%
61 | Nc1ccnc(N2CCC(CCc3ccccc3)(C(=O)O)CC2)n1 | -1.622%
62 | CC(C)[C@@H]1CN(S(=O)(=O)Cc2ccccc2)C[C@H]1NS(=O)(=O)N(C)C | -33.69%
63 | O=C(O)C(F)(F)F.O=C(c1ccccc1-c1ccccc1)N1C[C@@H]2CNC[C@]2(C(=O)O)C1 | 7.106%
64 | Cc1occc1-c1nc(-c2cccc(CN3CCOCC3)c2)no1 | 0.4297%
65 | Cc1noc(C2CCC3(CCN(C(=O)c4cnn(C)c4)CC3)O2)n1 (stereo not given) | 95.88%
66 | CCc1noc(CNc2cc(F)ccc2OCC2CCCO2)n1 (stereo not given) | -4.375%
67 | CC(C)CN1C[C@H](COCc2ccccc2)Oc2ncccc2C1=O | 89.35%
68 | COc1c(C2CCCN2Cc2nnc(C3CC3)o2)c(C)nn1C (stereo not given) | -22.17%
69 | CCc1cnc(N2C[C@H]3CN(Cc4csc(C)n4)C(=O)[C@H]3C2)nc1.O=C(O)C(F)(F)F | -9.51%
70 | CCc1ccccc1-n1cc(O)c(C(=O)N2CCCCC2)n1 | -6.715%
71 | Cc1ccnn1CCC(=O)N1CCOC(CCc2ccccc2)C1 (stereo not given) | -2.997%
72 | COc1ccc(CN2C[C@@H]3CC[C@H](C2)N(Cc2snnc2C)C3)cc1 | -1.178%
73 | O=C(c1cc[nH]n1)N(Cc1ccccc1)CC1CCC1 | -1.584%
74 | Cc1ccc(-c2ccc(C3CNCCO3)nc2)cc1.Cl (stereo not given) | 114.4%
75 | COCC(=O)N1CCCC(c2cc(C(F)F)n3ncnc3n2)C1.Cl (stereo not given) | 109.8%
76 | Cc1n[nH]c(=O)c2c(NC(=O)CN3CCC(O)CC3)oc(C)c12 | 10.48%
77 | CC1CCN(CC(O)CNc2ccccn2)CC1 (stereo not given) | -1.4%
78 | COCC(=O)N1CCc2c(CNS(C)(=O)=O)n[nH]c2C1 | 5.679%
79 | NC(=O)N1CCCC(C(=O)NCCOc2ccc3c(c2)OCO3)C1 (stereo not given) | 6.711%
80 | O=C(C1CC(=O)N(c2n[nH]c3cc(Br)ccc23)C1)N1CCCC1 (stereo not given) | 93.67%
81 | C[C@@H]1CN(C(=O)CCc2cnn(C)c2)CC[C@@]1(O)C1CCOCC1 | -4.294%

Row | SMILES | Percent Effect
82 | Cc1nonc1C(=O)N1CC[C@@]2(O)CCN(C3CCCCC3)C[C@H]2C1 | -5.278%
83 | Cc1ccc(C(F)(F)F)cc1C(=O)N[C@H]1CN(CCO)C[C@@H]1C1CC1 | 7.552%
84 | Cc1nc(C)c(C(=O)NCCNC(=O)Cc2ccccc2)s1 | 4.586%
85 | CCN1CC(C(=O)NC(C)(C)CC(C)(C)C)CC1=O (stereo not given) | 2.297%
86 | Cc1ccc(CN2CC[C@H]3[C@H](CC(Cn4cccn4)N3C)C2)s1.O=C(O)C(F)(F)F.O=C(O)C(F)(F)F.O=C(O)C(F)(F)F (stereo not given in full) | 96%
87 | N#Cc1ccc(CN2C[C@@H](F)[C@@H](OCc3nc4cnccc4[nH]3)C2)cc1 | -2.578%
88 | O=C(N[C@@H]1CN(Cc2cccs2)[C@@H]2CCCO[C@@H]21)C1CC1 | -17.92%
89 | O=C(Cc1ccco1)N1C[C@H]2CCC[C@@]2(COCc2cccnc2)C1 | -4.256%
90 | CCN(CCC(F)(F)F)C(=O)Nc1cccc(N2CCOCC2)c1 | -10.51%
91 | CC(=O)c1ccccc1NC(=O)CCN1CCSCC1 | -1.71%
92 | O=C(CCn1nnc2ccccc2c1=O)N(CC1CCOC1)C1CC1 (stereo not given) | -7.506%
93 | COCC(NC(=O)c1cc(NC(C)=O)ccc1Cl)c1ccnn1C (stereo not given) | -14.74%
94 | COCCN(Cc1cccc(C#N)c1)Cc1nnsc1Cl | 9.531%
95 | CC(NC(=O)C1=NN(C)C(=O)CC1)c1ccc(Cl)cc1Cl (stereo not given) | -11.2%
96 | CN(Cc1cc(Br)c2c(c1)OCO2)Cc1cscn1 | 2.814%
97 | CC1CCCN1Cc1cccc(C(=O)Nc2ccc3c(c2)CCC3=O)c1 (stereo not given) | 51.3%
98 | Cc1nn(C)c(Cl)c1C1CCCN1C(=O)c1ccc(O)nc1 (stereo not given) | 94.29%
99 | Cc1ccc(-n2ccc3nc(N4CCCC4)ncc3c2=O)cc1C | -4.635%
100 | CC(C(=O)N1CCCN(Cc2ccc(C#N)cc2)CC1)n1ccnc1 (stereo not given) | -13.4%
101 | O=C(O)C(F)(F)F.O=C1COC2(CCN(Cc3nccs3)CC2)CN1c1ccccc1 | 109.8%
102 | Cc1ccccc1N1CCN(c2ccncn2)C(C)C1 (stereo not given) | 0.9098%
103 | CCOc1cccc2c1OCC(C(=O)NS(=O)(=O)c1c(C)noc1C)=C2 | 100.1%
104 | COC(=O)c1ccc(N2CCN(C(=O)C3CC3)C(C)C2)cc1 (stereo not given) | -9.327%
105 | CCN(CC)c1ccc(C2C3=C(COC3=O)Nc3[nH]nc(C)c32)cc1 (stereo not given) | 4.109%
